Test results published in PubChem BioAssay (NCATS).
Inconclusive results are not listed. Active and inactive are the calls of the source. Unless noted, the call rests on the fitted dose curve; in most records, active means well fitted curve in the direction sought with a large enough effect; inconclusive means small, poorly fitted or top-dose-only effect, or another doubt; inactive means no such curve, though single readings can be large; an effect the other way counts as inactive or inconclusive.

Experiments:
[1] = S16 Schwann cell PMP22 intronic element firefly luciferase assay (AID 624032); further: nearly all actives have a fitted effect of over 30% in size
Procedure, shortened: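 Rat S16 Schwann cells stably carrying a PMP22 intronic element-driven Fluc reporter were seeded overnight, then exposed to compounds for 24 h at 37 °C. Luminescence was normalized to PTC124 (positive control) and DMSO (0% activity).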

[2] = S16 Schwann cell PMP22 intronic element beta-lactamase assay (AID 624044; calls by dose curve; further: nearly all actives have a fitted effect of over 15% in size)
Procedure, shortened: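 Rat S16 Schwann cells with beta-Lac driven by a PMP22 intronic element, compound-treated 24 h at 37 °C. LiveBLAzer FRET B/G read: 460 nm normalized to potassium clavulanate vs DMSO; 535 nm FRET as viability; concentration-effect curves classified.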

CP192 = experiment: qHTS profiling for inhibitors of Plasmodium falciparum proliferation (AID 504749); further: nearly all actives have a fitted effect of over 60% in size; details: P. falciparum in erythrocytes, SYBR Green DNA, 72 h; series mostly up to 28.7 µM
Procedure, shortened: (§1)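 P. falciparum-infected erythrocytes (0.3% parasitemia, 2.5% hematocrit final) were exposed to compounds for 72 h at 37 C in 5% CO2, then lysed with SYBR Green buffer overnight at room temperature; parasite DNA fluorescence was normalized to artemisinin and DMSO controls.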

CP194 = experiment: as above; details: P. falciparum in erythrocytes, SYBR Green DNA, 72 h; series mostly up to 12.8 µM
Procedure, shortened: as §1

CP215 = experiment: as above; details: P. falciparum in erythrocytes, SYBR Green DNA, 72 h; series mostly up to 28.7 µM
Procedure, shortened: as §1

CP260 = experiment: as above; details: P. falciparum in erythrocytes, SYBR Green DNA, 72 h; series mostly up to 12.8 µM
Procedure, shortened: as §1

CP266 = experiment: as above; details: P. falciparum in erythrocytes, SYBR Green DNA, 72 h; series mostly up to 28.7 µM
Procedure, shortened: as §1

CP297 = experiment: as above; details: P. falciparum in erythrocytes, SYBR Green DNA, 72 h; series mostly up to 12.8 µM
Procedure, shortened: as §1

CP315 = experiment: as above; details: P. falciparum in erythrocytes, SYBR Green DNA, 72 h; series mostly up to 12.8 µM
Procedure, shortened: as §1

DIV14 = experiment: as above; details: P. falciparum in erythrocytes, SYBR Green DNA, 72 h; series mostly up to 12.8 µM
Procedure, shortened: as §1

DIV17 = experiment: as above; details: P. falciparum in erythrocytes, SYBR Green DNA, 72 h; series mostly up to 12.8 µM
Procedure, shortened: as §1

GB4 = experiment: as above; details: P. falciparum in erythrocytes, SYBR Green DNA, 72 h; series mostly up to 12.8 µM
Procedure, shortened: as §1

TAB109 = experiment: as above; details: P. falciparum in erythrocytes, SYBR Green DNA, 72 h; series mostly up to 12.8 µM
Procedure, shortened: as §1

W2 = experiment: as above; details: P. falciparum in erythrocytes, SYBR Green DNA, 72 h; series mostly up to 12.8 µM
Procedure, shortened: as §1

[3] = biological target: Guanine nucleotide-binding protein G(i) subunit alpha-1 (Homo sapiens) (UniProt P63096); experiment: qHTS Assay for Inhibitors of RGS12 GoLoco Motif Activity (Green Fluorophore) (AID 879);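 further: negative values mean loss of peptide binding seen as reduced polarization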
Chain of Guanine nucleotide-binding protein G(i) subunit alpha-1 (Homo sapiens) (P63096 whole entry, looked up): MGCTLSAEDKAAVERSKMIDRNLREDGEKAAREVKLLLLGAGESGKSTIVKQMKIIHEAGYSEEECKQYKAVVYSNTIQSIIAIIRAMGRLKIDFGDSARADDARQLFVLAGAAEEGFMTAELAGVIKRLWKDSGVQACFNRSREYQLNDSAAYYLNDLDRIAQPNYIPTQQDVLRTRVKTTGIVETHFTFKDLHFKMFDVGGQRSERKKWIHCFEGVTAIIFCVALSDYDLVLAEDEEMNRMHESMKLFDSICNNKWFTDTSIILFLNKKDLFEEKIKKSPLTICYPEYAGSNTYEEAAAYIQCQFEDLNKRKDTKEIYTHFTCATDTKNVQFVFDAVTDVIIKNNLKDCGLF
Procedure, shortened: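 Fluorescence polarization assay: 50 nM Gαi1 with 10 nM FITC-labeled RGS12 GoLoco peptide in 10 mM Tris pH 7.5, 150 mM NaCl, 0.1 mM GDP, 0.05% NP40, 10 min at room temperature with compound.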

[4] = qHTS Assay for Identification of Small Molecule Agonists for Thrombopoietin (TPO) Signaling Pathway (AID 917)
Procedure, shortened: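 Murine Ba/F3 cells stably expressing human TPO receptor and a Glycoprotein IIb promoter–luciferase reporter were IL-3-starved overnight, then treated with compounds plus TPO (26 pM final, its EC50) for 24 hrs at 37 C; luminescence was read.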

[5] = biological target: Pyruvate kinase (Leishmania mexicana) (UniProt Q27686); experiment: qHTS Validation Assay for Inhibitors of Leishmania Mexicana Pyruvate Kinase (AID 945)
Chain of Pyruvate kinase (Leishmania mexicana) (Q27686 2-499 E452W): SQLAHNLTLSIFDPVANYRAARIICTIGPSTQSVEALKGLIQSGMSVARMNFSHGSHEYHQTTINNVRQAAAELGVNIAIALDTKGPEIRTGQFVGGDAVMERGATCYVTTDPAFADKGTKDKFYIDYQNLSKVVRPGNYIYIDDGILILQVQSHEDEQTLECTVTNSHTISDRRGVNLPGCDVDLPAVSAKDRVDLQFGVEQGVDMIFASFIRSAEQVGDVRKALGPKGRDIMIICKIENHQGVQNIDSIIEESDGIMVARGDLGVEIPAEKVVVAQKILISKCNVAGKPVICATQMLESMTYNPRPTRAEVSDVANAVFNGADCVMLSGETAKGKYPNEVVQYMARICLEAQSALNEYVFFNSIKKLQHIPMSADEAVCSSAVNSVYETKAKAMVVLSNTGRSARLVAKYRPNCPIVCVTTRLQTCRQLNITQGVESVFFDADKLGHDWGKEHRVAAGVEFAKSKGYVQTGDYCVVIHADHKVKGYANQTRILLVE
Procedure, shortened: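 qHTS eight-point titrations against 0.2 nM LmPYK (E451W) in imidazole buffer pH 7.2 with 0.5 mM PEP, 0.1 mM ADP; 1 h, room temperature. Readout: PKLight luminescence, normalized to neutral DMSO wells.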

[6] = biological target: Pyruvate kinase PKM (Homo sapiens) (UniProt P14618); experiment: qHTS Assay for Activators of Human Muscle Pyruvate Kinase (AID 954; active means well fitted curve in the direction sought with a large enough effect, not every such curve was filed as active)
Chain of Pyruvate kinase PKM (Homo sapiens) (P14618 whole entry, looked up): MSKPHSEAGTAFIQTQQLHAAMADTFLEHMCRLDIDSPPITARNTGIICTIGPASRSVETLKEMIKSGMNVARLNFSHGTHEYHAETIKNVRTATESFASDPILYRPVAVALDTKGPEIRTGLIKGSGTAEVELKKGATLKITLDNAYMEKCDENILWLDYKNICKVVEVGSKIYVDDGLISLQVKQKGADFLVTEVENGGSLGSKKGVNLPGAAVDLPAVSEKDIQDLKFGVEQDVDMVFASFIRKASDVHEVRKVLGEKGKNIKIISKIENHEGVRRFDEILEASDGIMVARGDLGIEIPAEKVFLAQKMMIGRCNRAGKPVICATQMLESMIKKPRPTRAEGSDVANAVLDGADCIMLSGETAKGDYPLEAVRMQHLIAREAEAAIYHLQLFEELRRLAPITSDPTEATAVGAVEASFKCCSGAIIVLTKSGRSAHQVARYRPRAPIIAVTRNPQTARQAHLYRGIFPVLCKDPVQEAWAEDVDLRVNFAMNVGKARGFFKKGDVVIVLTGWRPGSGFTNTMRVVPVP
Procedure, shortened: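 Human PKM2 activity is measured as ATP generation, detected by luciferase-coupled luminescence. The enzyme (0.1 nM) acts on 0.5 mM PEP and 0.1 mM ADP for 1 h at ambient temperature; data are normalized to uninhibited and full-inhibition wells.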

[7] = biological target: Alpha-galactosidase A (Homo sapiens) (UniProt P06280); experiment: Counterscreen for Glucocerebrosidase Inhibitors: qHTS Assay for Human alpha-Galactosidase at pH 4.5 (AID 992)
Chain of Alpha-galactosidase A (Homo sapiens) (P06280 whole entry, looked up): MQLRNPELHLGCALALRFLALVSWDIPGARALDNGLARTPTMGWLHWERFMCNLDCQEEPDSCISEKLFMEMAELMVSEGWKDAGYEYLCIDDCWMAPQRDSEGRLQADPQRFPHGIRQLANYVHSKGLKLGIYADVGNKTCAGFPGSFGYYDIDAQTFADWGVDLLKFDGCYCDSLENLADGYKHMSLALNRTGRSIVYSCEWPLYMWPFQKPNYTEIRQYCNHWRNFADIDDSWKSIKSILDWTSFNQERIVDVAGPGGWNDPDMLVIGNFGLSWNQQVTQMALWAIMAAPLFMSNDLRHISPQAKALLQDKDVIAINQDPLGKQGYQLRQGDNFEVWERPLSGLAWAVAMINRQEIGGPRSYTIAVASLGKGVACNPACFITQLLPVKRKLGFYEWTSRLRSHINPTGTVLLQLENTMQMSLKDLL
Procedure, shortened: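 Quantitative HTS: compounds tested from 0.7 nM up to 77 uM against 2 nM enzyme with 80 uM 4-MU alpha-D-galactopyranoside. The 20 min room-temperature reaction is stopped with 1M NaOH/1M glycine, pH 10.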

[8] = biological target: alpha-glucosidase (Oryza sativa, rice) (UniProt Q653V4); experiment: Counterscreen for Glucocerebrosidase Inhibitors: qHTS Assay for Rice alpha-Glucosidase at pH 5.0 (AID 997)
Procedure, shortened: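 Rice alpha-glucosidase (4 nM final) with 400 uM 4-methylumbelliferyl-alpha-D-glucopyranoside in citrate buffer pH 5.0, 20 min at room temperature, stopped at pH 10; fluorescence 365/440 nm, compounds 0.7 nM–77 uM, AC50 from Hill fits.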

Measured: Potency

C[n+]1ccccc1/C=N\O
not listed: [3] | [4] | [5] | [6] | [7] | [8]
inactive: all other assays above

CO[C@H]1C[C@@H](O[C@@H]2[C@H](C)[C@H](O[C@@H]3O[C@@H](C)C[C@@H](N(C)C)[C@@H]3O)[C@H](C)C[C@]3(CO3)C(=O)[C@H](C)[C@H](O)[C@H](C)[C@H](C)OC(=O)[C@@H]2C)O[C@@H](C)[C@H]1O
not listed: [3] | [4] | [5] | [6] | [7] | [8]
inactive: all other assays above

C/C=C\C(=O)N(CC)c1ccccc1C
not listed: CP192 | [3] | [4] | [5] | [6] | [7] | [8]
inactive: all other assays above

CC(C)(O/N=C(\C(=O)N[C@@H]1C(=O)N2C(C(=O)[O-])=C(C[n+]3ccccc3)CS[C@@H]12)c1csc(N)n1)C(=O)O
not listed: [2] | [3] | [4] | [5] | [6] | [7] | [8]
inactive: all other assays above

CO/N=C(/C(=O)NC1C(=O)N2C(C(=O)O)=C(CSc3nc(=O)c(O)nn3C)CSC12)c1csc(N)n1 (stereo unspecified)
inactive: [1] | CP192 | CP194 | CP215 | CP260 | CP266 | CP297 | CP315 | DIV17 | GB4 | TAB109

C[C@@](N)(Cc1ccc(O)cc1)C(=O)O
inactive: [3] | [4] | [5] | [6] | [7] | [8]

CC1(C)Oc2ccc(C#N)cc2[C@H](N2CCCC2=O)[C@H]1O
not listed: [2] | CP260 | [3] | [4] | [5] | [6] | [7] | [8]
inactive: all other assays above

CCN1C(=O)N[C@@H](c2ccccc2)C1=O
not listed: [3] | [4] | [5] | [6] | [7] | [8]
inactive: all other assays above

CC1(C)S[C@@H]2[C@H](NC(=O)[C@H](C(=O)O)c3ccsc3)C(=O)N2[C@H]1C(=O)O
not listed: CP260 | CP297 | [3] | [4] | [5] | [6] | [7] | [8]
inactive: all other assays above

CC(=O)OCC1=C(C(=O)O)N2C(=O)[C@@H](NC(=O)CSc3ccncc3)[C@@H]2SC1
inactive: all assays above

Cc1ccccc1[C@@H](OCCN(C)C)c1ccccc1
inactive: [3] | [4] | [5] | [6] | [7] | [8]

O=c1[nH]cnc2c1ncn2C1OC(CO)C(O)C1O (stereo unspecified)
not listed: CP192 | CP315 | [3] | [4] | [5] | [6] | [7] | [8]
inactive: all other assays above

Cn1c(=O)c2c(ncn2C[C@@H](O)CO)n(C)c1=O
not listed: [3] | [4] | [5] | [6] | [7] | [8]
inactive: all other assays above

O=C(O)[C@H]1CCCN(CCC=C(c2ccccc2)c2ccccc2)C1
inactive: [3] | [4] | [5] | [6] | [7] | [8]

C[N+]1(C)CCC[C@@H](OC(=O)C(O)(c2ccccc2)c2ccccc2)C1
inactive: [1] | [2] | CP194 | CP260 | CP266 | CP297 | DIV14 | DIV17 | GB4 | TAB109 | W2

CN[C@@H](CC(C)C)C(=O)N[C@@H]1C(=O)N[C@H](CC(N)=O)C(=O)N[C@@H]2C(=O)N[C@H]3C(=O)N[C@H](C(=O)N[C@H](C(=O)O)c4cc(O)cc(O)c4-c4cc3ccc4O)[C@H](O)c3ccc(c(Cl)c3)Oc3cc2cc(c3O[C@H]2O[C@@H](CO)[C@@H](O)[C@@H](O)[C@@H]2O[C@@H]2C[C@](C)(N)[C@H](O)[C@H](C)O2)Oc2ccc(cc2Cl)[C@@H]1O
not listed: [2] | [3] | [4] | [5] | [6] | [7] | [8]
inactive: all other assays above

CCN1CCC[C@@H]1CNC(=O)c1cc(S(N)(=O)=O)ccc1OC
inactive: [3] | [4] | [5] | [6] | [7] | [8]

CC(=O)O[C@@H](C)C[N+](C)(C)C
not listed: CP215
inactive: all other assays above
